Reference: PubChem BioAssay (NCATS)
Where “and” joins values, the source holds several entries; their conditions need not be identical. Identical values can stand only once. Inconclusive results are not listed.

Assay: qHTS Assay for Lipid Storage Modulators (AID 1519)
Conditions: Drosophila S3 cells, BODIPY lipid droplet/cell ratio, laser cytometry; measured here: lipid channel max response; cells loaded with oleic acid
Summary of the method: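 Cells seeded at 5,000 per well were treated with compounds over a concentration series and loaded with oleic acid (400 uM, as added). Lipid droplet fluorescence (488 nm excitation, 500-530 nm channel) was read by laser-scanning cytometry and normalized to 20 uM Triacsin C.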

| SMILES | max response |
| --- | --- |
| COc1ccc2c(c1)OCC(Cc1ccc(OC)c(OC(C)=O)c1)C2=O (stereo unspecified) | -2.44% |
| CC(=O)OC1CC[C@]2(C)C(CC(OC(C)=O)[C@@]3(C)C4=CC(=O)OC(c5ccoc5)[C@]4(C)CCC23)C1(C)C (stereo partly specified) | -14.8% and -4.52% and 18.3% |
| O=c1c(-c2ccccc2)coc2cc(O)cc(O)c12 | 7.42% |
| COc1cccc(-c2nc(Nc3ccncc3)c3ccccc3n2)c1 | -19.7% |
| N[C@H](C(=O)O)C(O)C(O)C(O)CO (stereo partly specified) | 3.07% |
| NCC1OC(n2cnc3c(=O)[nH]c(N)nc32)C(O)C1O (stereo unspecified) | -2.83% |
| COc1ccccc1CNc1ncnc2ccc(-c3cccnc3)cc12 | -6.23% |
| CC1(C)C(O)CC[C@]2(C)C1CC[C@@]1(C)C2C(=O)C=C2[C@@H]3C[C@@](C)(C(=O)O)CC[C@@]3(C)CCC21C (stereo partly specified) | 28.1% |
| O=c1c(O)c(-c2ccc(O)c(O)c2)oc2c(OC3OC(CO)C(O)C(O)C3O)c(O)cc(O)c12 (stereo unspecified) | 7.27% |
| CC1(C)C=CC(=O)[C@]2(C)C1CC(=O)[C@]1(C)C2CC[C@@]2(C)C(c3ccoc3)OC(=O)C3OC321 (stereo partly specified) | -18.1% |
| COc1c(-c2ccc(O)c(O)c2)oc2cc(O)cc(O)c2c1=O | -17.7% |
| O=C1CC[C@@]23/C=C/C(=O)NCCCCNCCCNC(=O)/C=C/c4ccc(c2c4)OC3C1 (stereo partly specified) | 1.79% |
| COc1ccc2c(c1)OC/C(=C/c1ccc(O)c(O)c1)C2=O | 11.7% |
| Nc1nc2n[nH]nc2c(=O)[nH]1 | 11% |
| CN(Cc1ccco1)c1nc(-c2cccc(C#N)c2)nc2ccccc12 | 12.8% |
| COc1ccc(C(=O)O)c(O)c1OC | 18.5% |
